Source: PubChem (Broad Institute)
Hits are enriched below; roughly 4% of the tested compounds scored in any of these assays.
PAX8 reporter: lowers PAX8-driven luciferase in RMG-I cells; RMG-I TPO-luciferase reporter, SteadyGlo, 24 h; inhibition, % at 12.6 µM; 1.2% of 360,000 active;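 active means mean replicate inhibition at least 60% with every replicate also reaching 60%; inconclusive means only one of the two criteria is met; inactive means mean below 60% and not all replicates reaching 60%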;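 further: luciferase light reporting Pax8 driven TPO promoter activity; plate controls were median of neutral control wells for no effect and mitoxantrone controls for full effect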
Wnt act: activators of Wnt/beta-catenin signaling | AID 743398 | Wnt/beta-catenin reporter cell assay, activator, plate reader | 1.2% of 300,000 active | activation, % at 9.35 µM; in the data active means activation above about 30%, passing the limit was not always enough; inconclusive means no clear call, values can overlap the other calls;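 further: 0% = neutral control wells and 100% = positive control wells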
EWS-Fli inh: blocks EWS/Fli oncoprotein-driven transcription; 0.67% of 350,000 active; inhibition, % at 12.6 µM; A673 NR0B1-luciferase reporter, viability-normalised; AID 651661;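 active means mean inhibition of at least 50% after viability correction, with every replicate also passing that limit; inconclusive means mean reaches 50% but only one of two replicates passes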;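 further: firefly luciferase signal divided by Alamar Blue viability fluorescence both relative to DMSO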
esBAF inh: SWI/SNF esBAF complex inhibition. mouse ES cells, Bmi1-luciferase knock-in reporter, 24 h; 100% = twice the neutral-well signal. reporter increase, % at 12.5 µM. 2% of 350,000 active; in the data active means activation above about 40%; inconclusive means no clear call, values can overlap the other calls;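 further: 0% = median of the plate's neutral control wells and 100% = double that signal; a rise in the Bmi1 reporter signal indicates esBAF inhibition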
MITF TRPM1 HTS: activators of MITF-driven TRPM1 promoter activity in SK-MEL-5 cells; SK-MEL-5 TRPM1-promoter luciferase, 24 h; % of positive control, neutral wells = 0; activation, % at 12.5 µM; 0.75% of 300,000 active; AID 588334;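 active means mean activation of at least 80% with every replicate also reaching 80%; inconclusive means mean reaches 80% but some replicate falls short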;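 further: 0% = neutral control wells and 100% = parthenolide positive control wells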
MITF TRPM1 inh: reduces MITF-dependent TRPM1 promoter luciferase signal. 0.83% of 330,000 active. inhibition, % at 12.5 µM. AID 488899. SK-MEL-5 TRPM1 promoter luciferase, 24 h;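 active means mean inhibition across replicates of 60% or more, whatever share of single replicates reaches that level; inconclusive means some that reach 60%, reason not given; inactive means mean inhibition across replicates below 60%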
Numbers without * were called inactive; ? = inconclusive; / = not tested or not shown; ! = not confirmed by another sample.

SMILES	PAX8 reporter	Wnt act	EWS-Fli inh	esBAF inh	MITF TRPM1 HTS	MITF TRPM1 inh
O=C(C[C@H]1CC[C@H]2[C@@H](COC[C@@H](O)CN2Cc2ccc(F)cc2)O1)NCc1ccccc1Cl	79*	/	4	1	/	/
C=C1CCc2c([nH]c3ccc(OCC(C)C)cc23)C1=O	111*	-7	?	-3	-53	58
O=C(Nc1nnc(Cc2ccccc2F)s1)Nc1ccccc1F	-58	5	-73	44*	29	-30
C[C@H](CO)N1C[C@H](C)[C@H](CN(C)Cc2ccc(C(F)(F)F)cc2)OCc2ccccc2-c2ccccc2C1=O	21	/	1	/	/	/
O=C(Nc1cc(F)ccc1F)N1C[C@H]2[C@@H](c3ccccc31)[C@@H](CO)N2Cc1cccnc1	-1	/	-5	-1	/	/
O=C(COC(=O)c1cccnc1Cl)c1ccc(F)cc1	-17	4	0	/	-2	-5
C/C=C/c1cnc2c(c1)C(=O)N([C@@H](C)CO)C[C@@H](C)[C@@H](CN(C)Cc1cccc(C(=O)O)c1)O2	0	/	-12	-2	/	/
Cc1ccc(NC(=O)Nc2ccc3c(c2)OCO3)nc1	-215	?	-88	48*	130*	-132
O=C(c1ccc(Cl)cc1Cl)N1CCc2ccccc21	-1	-1	7	-8	-3	6
COc1ccc(C(=O)Nc2ccccc2C(=O)Nc2ccccn2)cc1	-34	9	-31	?	/	-49
O=C(c1ccccn1)N1CC[C@@H]2[C@H]1c1cc(-c3ccc(F)cc3)ccc1N[C@@H]2CO	-33	/	-65	47*	/	/
C=CCNC(=O)[C@H]1[C@@H]2C(=O)O[C@@H](c3ccccc3)[C@@H](c3ccccc3)N2[C@@H](c2ccccc2OCCO)[C@]12C(=O)N(C(=O)OCCOC)c1ccccc12	82*	/	8	/	/	/
CC1Sc2ccc(C(=O)Nc3ncccc3O)cc2NC1=O (stereo unspecified)	-51	-2	-2	-30	38	-48
COc1cc(C)nc(NC(=S)N(C)C(=O)c2ccccc2)n1	-6	46*	9	/	/	/
O=C(Nc1nc(-c2ccccc2)ns1)c1cccs1	/	20	-81	44*	43	-49
CN1C[C@@H]2[C@H](c3ccccc31)[C@H](CO)N2C(=O)Nc1cccc(F)c1	11	/	-5	0	/	/
CC(C)C(=O)Nc1ccc2c(c1)C(=O)N(C)[C@@H]1CC[C@H](CC(=O)N[C@H](C)c3ccccc3)O[C@@H]1CO2	26	/	2	-7	/	/
CC1CC(C)CN(C(=O)/C=C/c2ccc([N+](=O)[O-])s2)C1 (stereo unspecified)	68*	4	25	/	-81	82*
Cc1cc(C(=O)CCl)c(C)n1CCc1ccc(F)cc1	32	-1	40	4	-86	88*
COCCNC(=O)C[C@@H]1C[C@H]2c3cc(NC(=O)Nc4ccc(C(F)(F)F)cc4)ccc3O[C@H]2[C@H](CO)O1	91*	/	5	4	/	/
CN(C)c1ccc(-c2ccnc3c2CC(C)(C(=O)NCc2cccs2)O3)cc1 (stereo unspecified)	13	0	47	-3	/	/
CCCC(=O)N1CC2(C1)CN(C(=O)Nc1c(C)noc1C)[C@@H](CO)c1c2c2ccc(OC)cc2n1C	/	/	-1	/	/	/
Cn1c(/C=C/c2ccccc2)nc2ccccc2c1=O	-47	18	-105	34	26	-16
C[n+]1ccccc1/C=C/c1ccc2ncccc2c1	-5	-1	-2	71*	/	3
COc1ccc(-[n+]2c(C)cc(/C=C3\Sc4ccccc4N3C)cc2C)cc1	80*	/	37	/	-100	101*
SMILES	PAX8 reporter	Wnt act	EWS-Fli inh	esBAF inh	MITF TRPM1 HTS	MITF TRPM1 inh
COc1cc(C(=O)N2CCN(c3cccc(C)c3C)CC2)cc(OC)c1OC	52	-11	61*	-17	-23	22
CCS(=O)(=O)Nc1ccc2c(c1)C(=O)N(C)C[C@H](OC)[C@H](C)CN(C(=O)c1ccc3c(c1)OCO3)[C@@H](C)CO2	/	/	1	-3	/	/
Cc1cc2oc(=O)cc(Cn3ncc(Cl)c(Cl)c3=O)c2cc1Cl	/	/	/	9	-82	83*
COc1ccc(NC(=O)c2nc(S(=O)(=O)Cc3cccc(C)c3)ncc2Cl)c(OC)c1	45	0	/	-1	-39	43
CCc1csc(N2[C@H](C#N)[C@H](c3ccccc3C3=CCCC3)[C@H]2CO)n1	22	/	-5	/	/	/
N/C(=N\OC(=O)c1cccs1)c1cccc([N+](=O)[O-])c1	-189	13	-120	75*	45	-42
CCOC(=O)c1ccc2c(c1)NCc1cccc(OC)c1O2	-62	24	-96	58*	45	-37
C[C@@H]1CCCCO[C@H](CN(C)Cc2ccncc2)[C@@H](C)CN([C@@H](C)CO)C(=O)c2cc(NC(=O)CCCN(C)C)ccc2O1	-7	/	-5	4	/	/
COc1ccc(-c2nnn(Cc3ccccc3F)n2)cc1	/	/	/	64*	108*	-103
CN1c2ccc(C#Cc3cccnc3)cc2[C@@H]2[C@@H](CCN2S(=O)(=O)c2cccc(F)c2)[C@@H]1CO	11	/	19	6	/	/
COc1ccc(-c2nc3ccccc3s2)cc1O	74*	-23	/	/	-44	46
CCC(=O)NCCc1nc2cc(NC(=O)c3ccc(Cl)cc3)ccc2n1C	-66	37*	-55	30	123*	-120
CC(C)c1ccc(/C=N/NC(=O)c2ccccc2Cl)cc1	-70	6	19	/	31	-29
Cc1noc(C)c1C(=O)OCC(=O)c1ccc[nH]1	0	-2	/	9	-3	5
c1ccc(-c2nc3ccccc3o2)nc1	/	/	/	46*	34	-33
N#C/C(=N\Nc1ccc(Cl)c(Cl)c1)C(=O)C1CC1	-83	39*	-25	/	/	-43
Cc1noc(C)c1S(=O)(=O)Nc1ccc2c(c1)CC(=O)N([C@H](C)CO)C[C@@H](C)[C@@H](CN(C)Cc1ccc(C(=O)Nc3ccccc3N)cc1)O2	6	/	/	/	/	/
Cc1nc(C(=O)Nc2ccccc2)sc1C(=O)Nc1ccccc1	-92	1	-100	54*	86*	-86
CNC(C)C#Cc1ccc2c(=O)c3cc(C)c(C)cc3oc2c1 (stereo unspecified)	-146	9	-76	69*	26	-26
COc1ccc(-c2c[n+](CC(=O)N3c4ccccc4Sc4ccccc43)c3n2CCC3)cc1	76*	1	3	/	-19	21
COc1cccc(NC(=O)CSc2nnc(-c3ccc(C)cc3)o2)c1	-242	20	-86	60*	45	-48
C[C@@H]1CN([C@H](C)CO)C(=O)Cc2cc(NC(=O)NC3CCCCC3)ccc2O[C@H]1CN(C)C(=O)Nc1ccc2c(c1)OCO2	-25	/	-8	5	/	/
